Bioassay records: PubChem, National Center for Advancing Translational Sciences (NCATS)
Sampled rows, rich in hits. Any-hit rate of the full collection: about 3.1%.
PMP22 txn prim: PMP22 gene transcription modulation; S16 Pmp22-F2sN Schwann cells, FLuc/NLuc coincidence luminescence, 24 h; Potency, µM (titrated, usually from 57.5 µM), inactives show at the top dose activity change, negative = inhibition, usual class: inhibitors; actives 2% (n = 43,000); active = clear falling dose curves in both reporters; inconclusive = both reporters move, but less clearly or upward; inactive = either reporter flat; the % is the NLuc reporter signal
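Schwann cells carrying the coincidence reporter were exposed to library compounds for 24 h at 37C, then lysed and read for FLuc and, after quenching, NLuc luminescence on a CCD imager.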
p53null 39C tox: p53 null cell cytotoxicity, nonpermissive temperature; Potency, µM (titrated, usually from 46.1 µM), without a hit: top-dose activity, negative = cell killing, hits mostly cytotoxic; H1299 p53-null (neo) cells, 39C, ATPlite viability, 24 h; actives 0.97% (n = 55,000);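 note: 0% = DMSO only and -100% = full killing by 100 µM tamoxifen; nearly all actives have a fitted effect of over 50% in size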
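Temperature-shift cytotoxicity format: compound titrations on p53-null or A138V-expressing H1299 cells held 24 hr at 39C, cell ATP then measured, AC50 from Hill model.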
OvCa metastasis: ovarian cancer metastasis inhibition, 3D TME model. SKOV3ip1-GFP adhesion/invasion on 3D omental model, fluorescence. Potency, µM (titrated, usually from 45.8 µM), for inactives: at the highest dose activity change, negative = inhibition, actives largely listed as inhibitors. actives 0.1% (n = 46,000). AID 1963576;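 note: plate controls were DMSO wells for no effect and tomatine positive control wells for full effect; nearly all actives have a fitted effect of over 65% in size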
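Primary human omental fibroblast/mesothelial 3D culture pre-formed 48 h. SKOV3ip1-GFP cells added with compounds (0.36-46 umol/L), incubated 2 h RT/16 h 37 C, fixed; GFP cells quantified at 488/509 nm.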
S16 F2sN tox: toxic to S16 Pmp22-F2sN Schwann cells. S16 Pmp22-F2sN Schwann cells (luciferase reporters placed in the Pmp22 gene) viability, CellTiter-Glo, 24 h. Potency, µM (series often up to 57.5 µM), for the others: at the top dose activity change, negative = cytotoxicity, most hits filed as cytotoxic. actives 0.48% (n = 43,000); note: nearly all actives have a fitted effect of over 65% in size
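S16 Schwann cells carrying the Pmp22-F2sN reporter, seeded in 1536-well format, were exposed to library compounds for 24 h at 37C. Viability was read as CellTiter-Glo luminescence after 15 min at room temperature.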
mTORC1 inh: inhibitors of mTORC1 signaling in Tsc2-/- p53-/- MEF cells; Tsc2-/- p53-/- MEF, phospho-rpS6 immunofluorescence/PI, 24 h; Potency, µM (doses to about 38.3 µM), without a hit: at the top dose activity change, negative = inhibition, most hits filed as inhibitors; actives 0.78% (n = 44,000); AID 493208;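 note: plate controls were DMSO for no effect and rapamycin for full effect; nearly all actives have a fitted effect of over 50% in size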
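Cell-based qHTS: Tsc2-/- p53-/- MEF, 24 h cpd, 37 °C; fix/perm, anti-phospho-S6 Alexa-488 + PI; Acumen 488 nm scan; pS6/PI ratio, % positive cells; rapamycin 7.5 nM = inhibition ref; PI count = viability.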
p53null 32C tox: selectivity test: cytotoxicity in p53 null cells, permissive temperature. H1299-neo p53 null cells, ATP luminescence, 24 h, 32C. Potency, µM (top dose mostly 46.1 µM), for inactives: at the top dose activity change, negative = cytotoxicity, actives largely listed as cytotoxic. actives 0.62% (n = 55,000). AID 903;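 note: 0% = DMSO only and -100% = full killing by 100 µM tamoxifen; nearly all actives have a fitted effect of over 55% in size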
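We seeded p53-null H1299-neo cells, incubated them overnight at 37C, and added compounds across a range up to 46 uM. After 24 hours at 32C, ATP reagent was applied for 20 min at room temperature and luminescence recorded.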
Starred values were filed as active, the others as inactive; i = inactive; ? = inconclusive; · = no result given. Unless noted, calls come from the whole dose curve; as a rule, active = well fitted curve in the direction sought with a large enough effect; inconclusive = small, poorly fitted or top-dose-only effect, or another doubt; inactive = no such curve, though single readings can be large; an effect the other way counts as inactive or inconclusive. Unless noted, % is set by controls: 0 for no effect and ±100 for the full control effect; potency is the fitted concentration of half-maximal effect.

SMILES	PMP22 txn prim	p53null 39C tox	OvCa metastasis	S16 F2sN tox	mTORC1 inh	p53null 32C tox
CC1CCCN(C(=O)c2cc3ccc4cccnc4c3[nH]2)C1 (stereo unspecified)	-14.6%	2µM*	-18.0%	-11.6%	-8.2%	1µM*
CN1N=C(N)c2cn([C@@H]3O[C@H](COP(=O)(O)O)[C@@H](O)[C@@H]3O)c3ncnc1c23	·	·	2.3%	·	·	·
CC(C)Oc1ccc(CNC(=O)C2CCN(c3nc4ccccc4nc3C(F)(F)F)CC2)cc1	?	-5.0%	-26.2%	7.94µM*	-1.7%	-1.9%
O=C(O)C1=CC(O)C(O)[C@H](O)C1 (stereo partly specified)	·	·	-14.5%	·	·	·
CCCN1C(=O)C(Cc2nc3ccccc3c(=O)n2CC)c2cc(Br)ccc21 (stereo unspecified)	?	?	i	?	14.7µM*	7.8%
C=CCSc1nc2ccccc2n1S(=O)(=O)c1ccc(C)cc1	·	3.0%	·	·	·	5.0%
COc1ccc(-c2cc(C(=O)NCc3ccc(F)cc3)c3c(-c4ccc(F)cc4)[nH]nc3n2)cc1OC	?	0.7%	-6.6%	?	-5.5%	-14.0%
O=C(CC(Nc1ccc(Cl)cc1)C(=O)O)c1ccccc1 (stereo unspecified)	·	14.1µM*	·	·	·	?
COCCOc1nc(-c2ccc(Cl)c(Cl)c2)n(-c2ccc(NC(=O)CCl)cc2)n1	·	·	20.4%	·	·	·
NC(=O)[C@@H](CCC(F)(F)F)N(Cc1ccc(-c2ncon2)cc1F)S(=O)(=O)c1ccc(Cl)cc1	·	·	-16.6%	·	·	·
COCCCOc1cc(C[C@@H](C[C@H](N)[C@@H](O)C[C@H](C(=O)NCC(C)(C)C(N)=O)C(C)C)C(C)C)ccc1OC	·	·	6.6%	·	·	·
COc1cc(C(=O)NC(c2ccc(Cl)cc2)c2cc(Cl)c3cccnc3c2O)cc(OC)c1OC (stereo unspecified)	?	-18.3%	?	3.16µM*	-0.2%	?
COC(=O)c1cccc(NC(=O)c2nsc3ccccc23)c1	0.7%	7.08µM*	?	-15.6%	-3.5%	3.16µM*
COc1ccc(NC(=O)C(=O)NCC(c2cccnc2)N2CCc3ccccc3C2)cc1 (stereo unspecified)	-18.2%	20µM*	9.3%	-13.6%	6.0%	12.6µM*
CCc1ccc(C(=O)c2cnc3ccc(F)cc3c2S(=O)(=O)c2ccccc2)cc1	?	78.0%	-10.4%	-29.9%	11.7µM*	26.2%
CCN1CCC(N(Cc2ccc(F)cc2)C(=O)Nc2cc(Cl)ccc2C(=O)OC)CC1	?	-26.4%	11.2µM*	?	?	-6.2%
Cc1cc(C)c2c(N)c(C(=O)Nc3ncc(C)s3)sc2n1	·	1µM*	·	·	·	0.891µM*
CN[C@@H]1[C@@H](O)[C@@H](O[C@@H]2[C@@H](O)[C@H](O[C@H]3O[C@H](CN)[C@@H](O)[C@H](O)[C@@H]3O)[C@@H](N)C[C@@H]2NC(=O)[C@@H](O)CN)OC[C@]1(C)O	·	·	0.7%	·	·	·
COc1cccc(C2=C(C(C)=O)Sc3nncn3N2C(C)=O)c1	?	-1.5%	-17.7%	?	-10.0%	-8.5%
COC(=O)c1c(SCC(=O)Nc2cc(C)cc(C)c2)[nH]c2ccccc2c1=O	?	?	i	-11.5%	-9.7%	?
Cc1cccc(-n2ncc3c(N4CCCC(C)C4)ncnc32)c1 (stereo unspecified)	?	2µM*	i	-0.2%	0.6%	3.16µM*
CCC(=O)N[C@H]1CC[C@H](C(=O)N(C)c2ccc(-c3nc4ccccc4o3)cc2)C1	·	·	1.3%	·	·	·
COc1ccccc1N1CCN(C(=O)c2ccc(Nc3nc4ccccc4n4nnnc34)cc2)CC1	?	-14.6%	-26.2%	3.55µM*	-0.7%	4.5%
